Screening data as filed in PubChem.
aSyn UTR act – Activators working through SNCA 5'UTR binding (MLPCN). alpha-synuclein 5'UTR reporter, activators screen. activity score, % (tested at 7.5 µM), hits read low. hit rate 7.1% among 300,000. AID 1814; in the data active = activity score below about -60%
Of the large screens only hits and unclear results are named; the others gave an inactive call. Not all results are given here.

COc1cc2nc(Nc3cccc(F)c3)nc(N)c2cc1OC	aSyn UTR act -93
O=C(NC(=S)Nc1ccc2cn[nH]c2c1)c1ccccc1	aSyn UTR act -173
Cc1ccc(-c2nc(N/N=C/c3cccnc3)c3ccccc3n2)cc1	aSyn UTR act -258
c1ccc(-c2nc3nc4ccccc4nc3n2Cc2ccco2)cc1	aSyn UTR act -106
CC1CCN(Cc2c(C(=O)N/N=C/c3cc(Cl)ccc3O)nnn2-c2nonc2N)CC1	none
Cc1cccc(-c2nc(=S)c3c(o2)CCCC3)c1	aSyn UTR act -133
O=C(Nc1nc2c(s1)CN(Cc1ccccc1)CC2)c1c(F)cccc1F	aSyn UTR act -82
c1ccc2oc(-c3ccn[nH]3)cc2c1	aSyn UTR act -120
CCCc1cc(=O)n2c(nc3ccccc32)[nH]1	aSyn UTR act -66
c1ccc(SCc2cc(-c3ccccc3)no2)cc1	aSyn UTR act -143
O=C(CN1C(=O)CCC1=O)Nc1nc(-c2ccc(Cl)s2)cs1	aSyn UTR act -64
Nc1ccc(-c2nc3ccc(C(=O)O)cc3s2)cc1	none
CCCCCCC(=O)Nc1ccc(Cl)cn1	aSyn UTR act -88
CCOc1cccc2cc(C(=O)NCCC3=CCCCC3)c(=O)oc12	aSyn UTR act -95
COc1ccc(C(=O)OCCc2ccc(O)cc2)cc1	aSyn UTR act -179
C#CCOc1ccc(/C=C2\SC(=S)N(Cc3cccnc3)C2=O)cc1	aSyn UTR act -81.5
O=C(NC1CCCC1)C1CC(c2ccc(F)cc2)=NO1 (stereo unspecified)	aSyn UTR act -108
CSc1nnc(NC(=O)c2ccc3c(c2)OCO3)s1	none
O=c1nc2sc3ccccc3n2c(=O)n1-c1ccc(Cl)cc1	aSyn UTR act -189
COC(=O)C1(C)CCC(C(=O)Nc2ccccc2)C1(C)C (stereo unspecified)	none
O=C(Nc1ccon1)c1sc2cc(Cl)ccc2c1Cl	aSyn UTR act -84.3
Cc1cc(C(=O)CN2C(=O)NC3(CCCCC3C)C2=O)c(C)n1Cc1cccs1 (stereo unspecified)	aSyn UTR act -165
CN(C)N=Nc1ccc(-c2cn(Cc3ccccc3)cn2)cc1	aSyn UTR act -74
CN(C)c1cc(N/N=C/c2ccc(Cl)cc2)nc(N(C)C)n1	aSyn UTR act -64.5
O=C(N/N=C(\c1ccccc1)c1ccccn1)c1ccccc1Cl	none
COc1ccc(Cc2nc3ccc(C(=O)N(C)CCn4ccnc4)cc3o2)cc1OC	aSyn UTR act -78
CC(=O)N1CCN(c2ccc(NC(=O)c3ccco3)cc2)CC1	aSyn UTR act -83
COc1cccc(CNC(=O)c2nnn(CC(=O)Nc3ccc(Br)cc3)c2N)c1	none
O=C(/C=C/c1ccccc1)Nc1cccnc1	aSyn UTR act -143
O=C(Cc1n[nH]c(=O)c2ccccc12)OCC(=O)c1ccc2c(c1)OCCO2	none
O=c1cc2oc3cc(O)c(O)cc3c(-c3ccccc3[N+](=O)[O-])c-2cc1O	none
O=c1c(-c2ccc([N+](=O)[O-])cc2)coc2c(O)c(O)ccc12	aSyn UTR act -90.9
Cc1nc(Nc2ccncc2)c2oc3ccccc3c2n1	aSyn UTR act -66
c1ccc(-c2ccc3ccccc3n2)cc1	aSyn UTR act -191.4
COc1cc(/C=N/NC(=O)c2cc(-c3cccn3C)n[nH]2)cc(OC)c1OC	aSyn UTR act -71
O=C(Nc1ccc(N2CCOCC2)cc1)Nc1cnsn1	aSyn UTR act -114.4
Cc1cc(NC(=O)c2ccccc2F)ncc1NC(=O)c1cccs1	aSyn UTR act -63
Cc1c(C(=O)OC2CCCC2C)[nH]c2c1C(=O)CCC2 (stereo unspecified)	aSyn UTR act -92
c1ccc(-c2noc(-c3cccnc3)n2)cc1	aSyn UTR act -198
N/C(=N\OC(=O)c1ccc(Br)cc1)c1ccccc1	aSyn UTR act -190
C=CCn1cnc2c(NCc3ccccc3)ncnc21	aSyn UTR act -76
Cc1ccccc1CSc1ccc(-c2ccc3c(c2)OCO3)nn1	aSyn UTR act -83
O=c1oc(-c2ccccc2)cc(Cl)c1Cl	aSyn UTR act -198
Cc1c(NC(=O)c2ccc(C(C)(C)C)cc2)cccc1[N+](=O)[O-]	aSyn UTR act -133
O=C(Nc1ccc(Nc2ccccc2)cc1)c1cccc(F)c1	aSyn UTR act -265
COCCNc1ncnc2c1cnn2-c1ccc(Cl)cc1	aSyn UTR act -78
CCCC(NC(=O)CCl)c1ccccc1 (stereo unspecified)	aSyn UTR act -71.8
COc1ccc2nc(NC(=O)c3cccs3)sc2c1	aSyn UTR act -78.3
Cc1cccc(NC(=O)c2cc([N+](=O)[O-])ccc2Cl)c1O	aSyn UTR act -85
O=[N+]([O-])c1ccc(-c2csc(NN=C3CCCC3)n2)cc1	aSyn UTR act -177.0
O=C(CSc1ccc(F)cc1)Nc1ccc(Br)cc1	aSyn UTR act -149
Cn1ccsc1=NC(=O)c1ccc(Cl)cc1	aSyn UTR act -197
O=C(Nc1ccc(Br)cc1)Nc1ccccc1Cl	aSyn UTR act -129
COc1cc(OC)cc(C(=O)Nc2nc3ccc(S(C)(=O)=O)cc3s2)c1	aSyn UTR act -149
